Results from PubChem BioAssay (EPA / NIEHS).
Values joined by “and” are separate entries in the source; they are usually repeats but may differ in a detail not shown here. Equal entries are not always repeated. Records with an inconclusive call do not appear. The source holds several records for some structures; these can differ, active in one and inactive in another. Active and inactive are the calls of the source. Rule for the calls: active = hit-call score of the fitted dose curve at least 0.9, where 1 is the maximum; inconclusive = response in the unintended direction; inactive = score below 0.9.

These compounds were tested against Cellular tumor antigen p53 (Homo sapiens) (UniProt P04637) (assay: TOX21_p53_BLA_p3_ratio: Tox21 HCT-116 p53 Agonism Beta-lactamase Assay, Ratio, Phase 3 (AID 2283596)).
Procedure, shortened: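 Cells were seeded at 4000/well, rested 5 h at 37C, then dosed with DMSO compound solutions (217-fold dilution) for 16 h. CCF4-AM substrate was loaded for 2 h at room temperature, and the 460/530 nm emission ratio was fitted for gain of signal versus DMSO.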

Sequence of Cellular tumor antigen p53 (Homo sapiens) (P04637 whole entry, looked up): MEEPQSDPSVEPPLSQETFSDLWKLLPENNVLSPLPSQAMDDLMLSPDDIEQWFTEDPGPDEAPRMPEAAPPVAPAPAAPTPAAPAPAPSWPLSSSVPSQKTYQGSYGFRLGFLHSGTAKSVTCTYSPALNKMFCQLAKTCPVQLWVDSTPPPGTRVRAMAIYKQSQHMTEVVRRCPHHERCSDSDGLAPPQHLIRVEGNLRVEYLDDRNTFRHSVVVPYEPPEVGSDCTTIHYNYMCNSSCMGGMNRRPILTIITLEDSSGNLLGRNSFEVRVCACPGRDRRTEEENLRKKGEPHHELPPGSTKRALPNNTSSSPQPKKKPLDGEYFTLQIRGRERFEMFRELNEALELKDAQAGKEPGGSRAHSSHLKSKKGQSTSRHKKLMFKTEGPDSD

Row | Structure (SMILES) | outcome | AC50
1 | O=C1C(Cl)=C(Cl)C(=O)C(Cl)=C1Cl | inactive | 4.93 µM (active)
2 | N#CCCCCC#N | inactive | 
3 | CC1CCC(=O)O1 (stereo not given) | inactive | 
4 | COc1cc(OC)c(OC)cc1C=O | inactive | 
5 | CC(C)c1ccc(O)cc1 | inactive | 
6 | CC(C)(c1cc(Cl)c(O)c(Cl)c1)c1cc(Cl)c(O)c(Cl)c1 |  | 48.2 µM (active) and 17.7 µM (active)
7 | O=C(NCNC(=O)NC1C(=O)NC(=O)N1CO)NC1C(=O)NC(=O)N1CO (stereo not given) | inactive | 
8 | [N-]=[N+]=CC(=O)OC[C@H](N)C(=O)O | inactive | 
9 | CC(C)CCCCCCCOP(=O)(Oc1ccccc1)Oc1ccccc1 | inactive | 
10 | C=CCN(CC=C)C(=O)C(Cl)Cl | inactive | 
11 | CC[N+](=O)[O-] | inactive | 
12 | CC(Cc1ccc(C(C)(C)C)cc1)CN1C[C@@H](C)O[C@@H](C)C1 (stereo not given in full) | inactive | 
13 | CCOC(=O)N(C)N=O | inactive | 
14 | O=CNC(N1CCN(C(NC=O)C(Cl)(Cl)Cl)CC1)C(Cl)(Cl)Cl (stereo not given) | inactive | 
15 | CCC[N+](=O)[O-] | inactive | 
16 | CC(C)(O)C#N | inactive | 
17 | S=c1[nH]c2ccccc2[nH]1 | inactive | 
18 | CCCCCc1cc(O)cc(O)c1 | inactive | 
19 | c1ccc(Nc2ccc3ccccc3c2)cc1 | inactive | 
20 | CC=Cc1ccc2c(c1)OCO2 | inactive | 
21 | Cc1ccc(OP(=O)(Oc2ccc(C)cc2)Oc2ccc(C)cc2)cc1 (tested in a mixture with another compound) | inactive | 
22 | O=S(=O)(c1ccccc1)c1ccccc1 | inactive | 
23 | CC1(C)C(=O)NC(=O)NC1=O | inactive | 
24 | CCOC(=O)COc1ccc(Cl)cc1Cl | inactive | 
